For assay [1], the system named is Wnt5a (protein binding on small-molecule microarray). The experiment in a line: Wnt5a binders on small-molecule microarray, primary screen, biophysical, 635/667 nm fluorescence (AID 1142).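 Note: fluorescence read at 667 nm with signal to noise per printed feature.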 To be noted: 635 nm fluorescence, higher = more signal.
A short description of assay [2]: cell viability in Huh7 cells, primary screen, cytotoxicity control for HCV replication inhibitor project, CellTiter-Glo luminescence, basal, 48 h (AID 1143).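 Note: Huh7 hepatoma cells carrying a hepatitis C replication reporter with no stimulus; test concentration not given here.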 The note with it: Huh7 HCV replicon, higher = more signal, called active from +8 up or from −8 down. For orientation: Cellular ATP, detected with luciferase, serves as a proxy for viable cell number.
Assay [3] is described as follows: P. aeruginosa biofilm formation inhibitors, primary screen, PAO1 strain, BacTiter-Glo luminescence, LB-PBS (AID 1144). To be noted: 12 h, higher = more signal.
Assay [4] is described as follows: CREB reporter modulators without forskolin, primary screen, cell-based, PC12, CRE-LacZ reporter, unstimulated (AID 1145). To be noted: no forskolin, luminescence, 4.5 h, higher = more signal, called active from +8 up or from −8 down.
Assay [5] in a line: CREB reporter modulators under forskolin, primary screen, cell-based, PC12, CRE-LacZ reporter, forskolin-stimulated (AID 1146).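 Note: PC12 cells with 6xCRE LacZ reporter stimulated by forskolin 10 µM; beta-galactosidase reporter signal reflecting CREB driven transcription.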 The note with it: luminescence, 4.5 h, higher = more signal, called active from +8 up or from −8 down.
Assay [6] addresses Streptavidin (Streptomyces avidinii) (UniProt P22629). The assay is described as follows: streptavidin binders on small-molecule microarray, primary screen, artefact control for SMM compound annotation, biophysical, 635/667 nm fluorescence (AID 1147).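 Note: signal reflects streptavidin binding to arrayed compounds as a control protein.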 The note with it: streptavidin binding, higher = more signal.
Assay [7] can be described thus: small-molecule binders of probe aInhba, primary screen, biochemical, small-molecule microarray, 635/667 nm fluorescence (AID 1148).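 Note: score merges 667nm spot fluorescence with signal-to-noise for antibody binding to printed compounds.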 The note with it: higher = more signal.
Assay [8] deals with Torsin-1A (Homo sapiens) (UniProt O14656). The experiment in a line: torsin A binders from cell lysate, primary screen, small-molecule microarray, wild-type, 635/667 nm (AID 1149). To be noted: COS7 hTOR1A-WT lysate, 635 nm fluorescence, higher = more signal.
Assay [9] has the same target. The assay is described as follows: small-molecule binders of mutant TOR1A in lysate, primary screen, cell lysate, small-molecule microarray, COS7 lysate, 635/667 nm fluorescence (AID 1150).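 Note: score pools 667 nm emission and signal to noise measuring lysate protein binding.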 To be noted: COS7 hTOR1A mutant lysate, 635 nm fluorescence, higher = more signal.
Assay [10] concerns Sonic hedgehog protein (Shh). The assay is described as follows: small-molecule binders of Shh protein, primary screen, biochemical, small-molecule microarray, 635/667 nm fluorescence (AID 1151).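 Note: Shh protein binding to compounds spotted on small-molecule microarray slides; score combines spot fluorescence intensity with signal-to-noise across triplicate slides.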 To be noted: small-molecule microarray binding, 635 nm fluorescence; higher = more signal.
Assay [11] in a line: E. coli DRC41 culture turbidity changes, primary screen, E. coli filamentation inducer project, strain DRC41, OD650, 48 h (AID 1152).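 Note: E. coli MC1000 strain DRC41 lacking acrAB efflux pump and sulA.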 To be noted: E. coli DRC41 (acrAB sulA), higher = more signal, called active from +8 up or from −8 down.
Assay [12] in a line: small-molecule binders of probe aLefty1, primary screen, biochemical, small-molecule microarray, 635/667 nm fluorescence (AID 1153).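 Note: score merges spot fluorescence with signal-to-noise ratio from the scanned slide images.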 The note with it: higher = more signal.
Assay [13] is described as follows: PSAC antagonists in infected red cells, primary screen, cell-based, P. falciparum Indochina, OD700, 1 h (AID 1154). To be noted: P. falciparum Indochina infected RBC osmotic lysis, higher = more signal, called active from +8 up or from −8 down.
Assay [14] is described as follows: PSAC antagonists in infected red cells, primary screen, cell-based, P. falciparum Indochina, OD700, 2 h (AID 1155).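 Note: lysis reports solute entry through the parasite surface anion channel PSAC; channel blockers reduce lysis of infected cells.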 To be noted: P. falciparum Indochina infected erythrocytes, osmotic lysis OD700; higher = more signal, called active from +8 up or from −8 down.
Assay [15] can be described thus: osmotic lysis modulators in infected erythrocytes, primary screen, PSAC antagonist project, cell-based, P. falciparum Indochina, OD700, 3 h (AID 1156). To be noted: higher = more signal, called active from +8 up or from −8 down.
A short description of assay [16]: PSAC antagonists in infected red cells, primary screen, cell-based, P. falciparum Indochina, OD700, 18 h (AID 1157). The note with it: P. falciparum Indochina infected erythrocytes, osmotic lysis OD700, 18 h; higher = more signal, called active from +8 up or from −8 down.
The nature of assay [17]: modulators of S6 phosphorylation in cells, primary screen, cell-based, A549, cytoblot, luminescence, serum-stimulated (AID 1158).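 Note: serum-stimulated A549 lung adenocarcinoma cells; signal is phosphorylated S6 detected by cytoblot immunostaining with HRP secondary.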 To be noted: A549 phospho-S6 cytoblot, 5 h, higher = more signal.
Assay [18] concerns the target NADPH oxidase 2 (Homo sapiens) (UniProt P04839). The experiment in a line: NOX2-dependent H2O2 signal modulators, primary screen, NOX inhibitor project, cell-based, HEK293-NOX2, PMA-stimulated, Amplex Red fluorescence (AID 1159). Note: test concentration not given here. To be noted: 45 min, higher = more signal, called active from +8 up or from −8 down.
For assay [19], the target named is NADPH oxidase 4 (Homo sapiens) (UniProt Q9NPH5). The assay is described as follows: NOX4-dependent H2O2 signal modulators, primary screen, NOX inhibitor project, cell-based, HEK293-NOX4, tetracycline-induced, Amplex Red fluorescence (AID 1160). The note with it: 45 min, higher = more signal, called active from +8 up or from −8 down.
In assay [20] the target is NADPH oxidase 5 (Homo sapiens) (UniProt Q96PH1). The experiment in a line: NOX5-dependent H2O2 signal modulators, primary screen, NOX inhibitor project, cell-based, HEK293-NOX5, Amplex Red fluorescence (AID 1161). The note with it: HEK293-NOX5, ionomycin, 45 min, higher = more signal.

Calls of active or inactive are those of the source. Unless noted, the rule behind the calls is not given here.

Sequence of NADPH oxidase 5 (Homo sapiens) (Q96PH1 whole entry, looked up): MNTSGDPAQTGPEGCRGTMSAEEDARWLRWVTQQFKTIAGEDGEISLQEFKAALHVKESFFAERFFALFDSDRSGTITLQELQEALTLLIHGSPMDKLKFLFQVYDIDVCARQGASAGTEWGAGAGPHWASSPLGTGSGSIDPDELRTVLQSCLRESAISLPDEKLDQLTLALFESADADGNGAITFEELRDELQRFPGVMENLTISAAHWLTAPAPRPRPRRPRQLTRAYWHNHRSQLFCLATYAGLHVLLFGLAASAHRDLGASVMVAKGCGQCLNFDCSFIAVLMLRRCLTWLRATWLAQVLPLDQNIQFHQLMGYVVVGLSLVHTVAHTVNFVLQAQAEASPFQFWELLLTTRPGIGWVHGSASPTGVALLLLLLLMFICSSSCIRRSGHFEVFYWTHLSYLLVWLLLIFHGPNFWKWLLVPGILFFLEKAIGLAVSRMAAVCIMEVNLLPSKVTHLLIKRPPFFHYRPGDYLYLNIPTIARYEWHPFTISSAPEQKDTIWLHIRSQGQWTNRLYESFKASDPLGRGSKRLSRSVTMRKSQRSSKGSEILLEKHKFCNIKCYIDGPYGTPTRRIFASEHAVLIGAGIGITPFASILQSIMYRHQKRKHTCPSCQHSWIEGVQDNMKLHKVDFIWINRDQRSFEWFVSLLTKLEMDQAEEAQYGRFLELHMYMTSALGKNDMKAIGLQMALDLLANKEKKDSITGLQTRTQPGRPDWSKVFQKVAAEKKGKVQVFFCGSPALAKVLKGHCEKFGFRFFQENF
Sequence of NADPH oxidase 4 (Homo sapiens) (Q9NPH5 whole entry, looked up): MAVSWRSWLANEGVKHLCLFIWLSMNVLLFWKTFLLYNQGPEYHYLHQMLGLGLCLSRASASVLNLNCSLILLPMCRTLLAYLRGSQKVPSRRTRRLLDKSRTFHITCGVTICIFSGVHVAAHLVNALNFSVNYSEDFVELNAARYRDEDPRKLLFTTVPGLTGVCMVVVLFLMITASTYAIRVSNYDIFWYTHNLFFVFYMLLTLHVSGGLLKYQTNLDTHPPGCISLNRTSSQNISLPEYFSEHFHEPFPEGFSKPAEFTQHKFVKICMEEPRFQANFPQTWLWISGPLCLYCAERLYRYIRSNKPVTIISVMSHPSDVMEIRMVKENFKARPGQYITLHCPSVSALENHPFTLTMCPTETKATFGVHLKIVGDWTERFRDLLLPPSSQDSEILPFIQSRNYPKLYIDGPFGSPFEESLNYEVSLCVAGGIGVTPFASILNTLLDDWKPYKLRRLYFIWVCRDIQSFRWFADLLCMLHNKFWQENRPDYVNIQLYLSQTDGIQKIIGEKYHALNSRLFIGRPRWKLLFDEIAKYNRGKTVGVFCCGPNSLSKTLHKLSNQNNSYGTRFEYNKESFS
Sequence of NADPH oxidase 2 (Homo sapiens) (P04839 whole entry, looked up): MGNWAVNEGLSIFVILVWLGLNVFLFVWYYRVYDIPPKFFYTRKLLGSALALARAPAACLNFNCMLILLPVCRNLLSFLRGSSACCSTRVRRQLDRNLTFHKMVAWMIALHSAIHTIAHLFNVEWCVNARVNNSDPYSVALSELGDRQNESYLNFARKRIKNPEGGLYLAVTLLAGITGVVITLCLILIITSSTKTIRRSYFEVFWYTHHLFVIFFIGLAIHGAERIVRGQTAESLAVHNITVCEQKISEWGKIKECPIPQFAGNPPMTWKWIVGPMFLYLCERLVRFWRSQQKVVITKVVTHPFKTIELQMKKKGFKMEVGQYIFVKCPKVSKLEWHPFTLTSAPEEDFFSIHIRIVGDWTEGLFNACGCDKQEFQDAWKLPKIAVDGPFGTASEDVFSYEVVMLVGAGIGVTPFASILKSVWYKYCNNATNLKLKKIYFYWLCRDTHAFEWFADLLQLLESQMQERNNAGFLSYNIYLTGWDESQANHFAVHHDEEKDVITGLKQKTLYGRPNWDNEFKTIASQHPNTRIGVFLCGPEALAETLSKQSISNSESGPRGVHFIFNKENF
Sequence of Torsin-1A (Homo sapiens) (O14656 whole entry, looked up): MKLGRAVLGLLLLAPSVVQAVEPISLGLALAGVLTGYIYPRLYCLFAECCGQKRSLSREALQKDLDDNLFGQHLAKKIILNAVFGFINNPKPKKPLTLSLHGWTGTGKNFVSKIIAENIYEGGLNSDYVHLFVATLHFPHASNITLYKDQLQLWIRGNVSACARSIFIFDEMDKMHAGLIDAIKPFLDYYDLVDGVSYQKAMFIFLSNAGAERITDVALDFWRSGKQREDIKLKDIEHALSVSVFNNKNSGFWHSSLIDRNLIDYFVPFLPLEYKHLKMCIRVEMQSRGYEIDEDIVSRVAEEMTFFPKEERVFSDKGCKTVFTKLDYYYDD
Sequence of Streptavidin (Streptomyces avidinii) (P22629 whole entry, looked up): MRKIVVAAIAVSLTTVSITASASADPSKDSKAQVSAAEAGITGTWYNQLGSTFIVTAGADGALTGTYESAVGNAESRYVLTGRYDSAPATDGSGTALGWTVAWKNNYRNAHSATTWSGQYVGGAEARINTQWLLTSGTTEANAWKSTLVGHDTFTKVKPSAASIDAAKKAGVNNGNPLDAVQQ

In the case of `O=C1O[C@@H](c2ccccc2)[C@@H](c2ccccc2)N2[C@@H](c3ccc(OCCO)cc3)[C@]3(C(=O)Nc4ccc(C#CC5=CCCCC5)cc43)[C@@H](C(=O)NC[C@H](O)c3ccccc3)[C@H]12`, the composite z-score in [1] came to 0.771; in assay [6], 1.5; in [7] it was 0.853; in the assay with Torsin-1A (Homo sapiens) [8], 0.411; in the assay with Torsin-1A (Homo sapiens) [9] it was 1.01; in [10] it was 1.38. Besides, the composite z-score in [12] is 1.38. The z-score in [2] is -3.51 (inactive); in [3], -0.209 (inactive); in assay [4], -0.329 (inactive); in assay [5], -0.239 (inactive); in assay [11], -0.836 (inactive); in [13], 1.96 (inactive). Moreover, the z-score was 0.982 (inactive) in assay [14]; -0.607 (inactive) in assay [15]; 0.381 (inactive) in [16]; -0.164 in [17]; 1.61 (inactive) in assay [18]; 0.433 (inactive) in assay [19]. Besides, the z-score in assay [20] was determined as 0.469.
For `C=CCC(OC(C)=O)[C@@H]1[C@@H](N(Cc2ccc(-c3cccc(C(F)(F)F)c3)o2)C(=O)c2ccc(-c3ccccc3)cc2)c2cc(OCCCO)ccc2N1C(=O)Cc1ccc2ccccc2c1` (stereo not given in full), the composite z-score in assay [1] was -0.276; in assay [6], -0.368; in [7] it was -0.113; with Torsin-1A (Homo sapiens) [8], -1.21; with Torsin-1A (Homo sapiens) [9], -1.1; in assay [10] it was -0.0629. For the same compound, the composite z-score in assay [12] worked out at 0.0451. The z-score in [2] was -0.165 (inactive); in assay [3], -0.184 (inactive); in [4], 0.572 (inactive); in assay [5] it was 0.368 (inactive); in assay [11] it was -0.75 (inactive); in [13], 0.702 (inactive). For the same compound, the z-score was 0.609 (inactive) in assay [14]; 0.191 (inactive) in [15]; 0.532 (inactive) in assay [16]; 0.0285 in assay [17]; -1.34 (inactive) in [18]; -1.69 (inactive) in assay [19]. Besides, the z-score in assay [20] was -0.791.
Consider `Cc1cc(C)c(C(O)C2C=CC3C(=O)N(c4ccccc4)C(=O)C3N2Nc2ccccc2F)c(C)c1` (stereo not given), for which the composite z-score in assay [1] is -0.122; in assay [6], 0.563; in assay [7], 0.122; in the assay with Torsin-1A (Homo sapiens) [8] it was -0.489; with Torsin-1A (Homo sapiens) [9], -0.395; in assay [10], 0.0807. In addition, the composite z-score in [12] was -0.0111. Also, the z-score is 0.224 (inactive) in assay [2]; -0.386 (inactive) in [3]; 0.44 (inactive) in assay [4]; -0.425 (inactive) in [5]; -1.56 (inactive) in assay [11]; 1.33 (inactive) in assay [13]. Moreover, the z-score in [14] is 1.35 (inactive); in assay [15], -0.167 (inactive); in assay [16] it was 1.32 (inactive); in assay [17], -0.855; in assay [18], -0.611 (inactive); in assay [19], -0.918 (inactive). The compound further yielded a z-score in [20] of -0.344.
Take `CCOC(=O)C[C@H]1[C@H](OC(=O)c2ccc(-c3ccccc3)cc2)[C@@H](NC(=O)CC(C)C)c2cc(OCCCO)ccc2N1C(=O)c1ccc2ccccc2n1`: the composite z-score in assay [1] was -0.0361; in [6], 1.31; in assay [7] it was -0.0259; with Torsin-1A (Homo sapiens) [8] it was 0.0908; with Torsin-1A (Homo sapiens) [9], 0.31; in [10] it was 0.637. In addition, in assay [12], the composite z-score is -0.274. The z-score is -0.0042 (inactive) in [2]; -0.453 (inactive) in [3]; 1.04 (inactive) in assay [4]; -0.428 (inactive) in assay [5]; -0.0672 (inactive) in assay [11]; 2.19 (inactive) in [13]. Further, the z-score in assay [14] was 0.0409 (inactive); in assay [15] it was 0.457 (inactive); in assay [16], 0.238 (inactive); in assay [17], 0.2; in [18], -1.89 (inactive); in assay [19] it was 0.452 (inactive). The compound further displayed a z-score in [20] of -0.0775.

Source of the values: PubChem BioAssay.
